Measurements taken from PubChem BioAssay (NCI).
Compounds without any hit were thinned out: in the full panel of roughly 79,000, 15% have a hit. A number with no mark means an inactive call. The source made the active and inactive calls. Rule as the data show it: active = growth inhibition above about 70%; inactive = the rest.

What was measured:
[1] = NCI Yeast Anticancer Drug Screen. Data for the rad50 strain (AID 155);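 also: 0% = growth of vehicle-only cultures of the same strain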; details: S. cerevisiae rad50 strain growth inhibition; at 50.0 µM; stronger effect = higher value
Summary of the method: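 Relative growth inhibition (compound vs vehicle) was measured in yeast with a defined repair-gene alteration.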

[2] = NCI Yeast Anticancer Drug Screen. Data for the mec2-1 strain (AID 157); details: S. cerevisiae mec2-1 strain, at 50.0 µM, stronger effect = higher value
Summary of the method: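 mec2-1 yeast strain, carrying an alteration in DNA damage repair or cell cycle control, was exposed to compounds; growth inhibition was measured relative to vehicle-treated controls.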

[3] = NCI Yeast Anticancer Drug Screen. Data for the sgs1 mgt1 strain (AID 161);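 also: 0% = growth of cultures given vehicle only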; details: S. cerevisiae sgs1 mgt1 strain, at 50.0 µM, stronger effect = higher value
Summary of the method: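 Yeast cells carrying a defined DNA-repair defect were exposed to test compounds. Growth inhibition was measured relative to vehicle-treated controls.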

[4] = NCI Yeast Anticancer Drug Screen. Data for the cln2 rad14 strain (AID 165);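 also: 0% = growth equal to vehicle treated cultures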; details: S. cerevisiae cln2 rad14 strain, at 50.0 µM, stronger effect = higher value
Summary of the method: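 Yeast carrying cln2 and rad14 alterations (cell cycle control and DNA damage repair) were exposed to compounds. Growth inhibition was measured against vehicle-treated controls.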

[5] = NCI Yeast Anticancer Drug Screen. Data for the bub3 strain (AID 167); details: S. cerevisiae bub3 mutant strain, at 50.0 µM, stronger effect = higher value
Summary of the method: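 Screening used yeast with an engineered genetic alteration affecting cell cycle control. Compound-exposed cultures were compared with vehicle cultures, and reduced growth was taken as inhibition.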

[6] = NCI Yeast Anticancer Drug Screen. Data for the mlh1 rad18 strain (AID 175); details: S. cerevisiae mlh1 rad18 strain growth inhibition; at 50.0 µM; stronger effect = higher value
Summary of the method: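 Growth inhibition of the yeast strain was measured after compound exposure and expressed relative to vehicle-treated controls. The strain carries defined defects in DNA damage repair.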

Row | Structure (SMILES) | growth inhibition [1] | growth inhibition [2] | growth inhibition [3] | growth inhibition [4] | growth inhibition [5] | growth inhibition [6]
1 | c1ccc2nc3c(nc2c1)sc1nc2ccccc2n13 | 9.65% | 3.4% | -11.9% | 10.9% | 8.3% | 17.1%
2 | COc1ccc(NC(C)=O)c(C(=O)CCNC(C)=O)c1 | -5.85% | -15.4% | -31.1% | -7.4% | -40% | -23.4%
3 | N#CCCn1nc(SCc2ccccc2)c(=O)[nH]c1=O | -2.6% | 0.3% | 7.65% | 6.3% | -1.65% | 7.85%
4 | CCCCCCCCCCCCSC(=O)CCC(=O)O | -49.5% | -11.9% | 13.8% | -29.9% | 1.85% | 10.1%
5 | COc1ccc(C23OC2Oc2cc(OC4CCCCO4)ccc2C3=O)cc1 (configuration not stated) | 10.1% | -8.45% | -6.25% | -6.4% | 0.35% | 2.55%
6 | COCc1c(C)[nH]c2ccc(N(C)C)cc2c1=O | -6.75% | -3.6% | -14.8% | -42% | -4.9% | -6.55%
7 | CCOC(=O)C(NC(=O)OCc1ccccc1)C(=O)O (configuration not stated) | -22.9% | -27.4% | -14.3% | 7.7% | 5.35% | -14.7%
8 | CC[N+](C)(CC)CCN1C(=O)CC[C@@]2(C)C1=CC[C@@H]1[C@@H]2CC[C@@]2(C)[C@H]1CC[C@]2(C)O | 6.65% | 8.8% | 6.45% | 29.5% | 9.7% | 12.1%
9 | COC(=O)C1(CCCCCBr)CCCCCCCCCCC1=O (configuration not stated) | -8.6% | -15.4% | 24.1% | 12.7% | -25% | -34.5%
10 | Cc1cc(N=[N+]=[N-])c2ccc(Cl)cc2n1 | -8.15% | 1.05% | -5.55% | -47% | 8.55% | 33.1%
11 | CCN(CC)CCOC(=O)C(c1ccccc1)C1C=CCCC1 (configuration not stated) | 38.8% | 2.6% | 19.1% | -1.15% | -3.1% | 30.4%
12 | N#C/C(=C\c1ccc(Cl)cc1)C(=O)N/N=C/c1ccc(Cl)cc1 | 24.6% | 27.1% | 33% | 1.35% | 5.75% | 27.9%
13 | OC(CN(C1CCCCC1)C1CCCCC1)c1ccnc2c(Cl)cc(Cl)cc12 (configuration not stated) | -21.8% | -1% | 7.3% | 0.6% | -6.3% | 18.4%
14 | O=C1Sc2ccccc2C(=O)N2CCCC12 (configuration not stated) | -20.8% | -8.25% | -11.5% | 3.2% | 8.2% | -10.2%
15 | CC(=O)C(N)C(C)C (configuration not stated) | 5.4% | -3.7% | 19.2% | 7.9% | 1.65% | 7.95%
16 | Cc1ccc(-n2cc(-c3ccc(Cl)cc3)c3c2N=CN2NC(c4ccco4)=NC32)cc1 (configuration not stated) | 5.1% | 14.8% | -13.6% | -12.4% | 11% | -15.3%
17 | c1ccc(-c2ccc3c(c2)NCCN3)cc1 | -3% | 9.35% | -13.6% | -4.35% | 7.25% | 21.4%
18 | CCNC(=O)Nc1nc2ccccc2s1 | -27.8% | -13% | 1.75% | -90.7% | -23.8% | -21.4%
19 | Brc1ccc2c[n+]3ccccc3cc2c1 | 11.9% | 7.35% | 12% | -31.9% | 24.2% | 9.4%
20 | CCOC(=O)c1cccc(Cl)c1C(=O)O | -7.75% | -13.1% | 0.25% | -29.5% | -4.05% | -7.75%
21 | Cc1ccc(-c2oc3ccccc3c(=O)c2O)cc1 | 22.9% | -9.9% | 2.1% | -5.3% | 5.45% | 7.65%

Row | Structure (SMILES) | growth inhibition [1] | growth inhibition [2] | growth inhibition [3] | growth inhibition [4] | growth inhibition [5] | growth inhibition [6]
22 | CCCNC(=O)Nc1ccc2c(c1)Cc1cc([N+](=O)[O-])ccc1-2 | -12.2% | 2.5% | -4.3% | -42% | 6.75% | -14.3%
23 | CC(=O)N(C)CC(c1c(C)[nH]c2ccccc12)c1c(C)[nH]c2ccccc12 | 15.3% | -12.3% | 2.2% | -4% | 18% | 40.7%
24 | CC1(c2cccc(N)c2)OCCO1 | 7.4% | -7.2% | 7.35% | -7.9% | 12.7% | 11.9%
25 | c1ccc(-c2cccc(-c3ccccc3)n2)cc1 | 20.5% | 33.9% | -1.4% | -10.8% | -24.3% | 28.7%
26 | CC(=O)OC1(C#N)CCCCC1 | 5.7% | -2.3% | -7.05% | 23.1% | 4.8% | 14.4%
27 | COc1cccc(C)c1C(O)CC1CCCN1 (configuration not stated) | 21.6% | 3.75% | 7.2% | 29.8% | 11.7% | 6.05%
28 | CC1(C)NC(=S)N(O)C1(C)C | 0.1% | -5.65% | -19.8% | -11.9% | 10.8% | -4.8%
29 | N#Cc1nc(C(O)c2ccccc2)oc1N (configuration not stated) | -6.75% | 16.4% | -7.05% | 11.8% | -10.3% | -71.1%
30 | COC1/C=C\OC2(C)Oc3c(C)c(O)c4c(O)c(c(/C=N\NC(=O)CC(=O)N/N=C/c5c6c(O)c7c(O)c(C)c8c(c7c5O)C(=O)C(C)(O/C=C/C(OC)C(C)C(OC(C)=O)C(C)C(O)C(C)C(O)C(C)/C=C/C=C(C)C(=O)N6)O8)c(O)c4c3C2=O)NC(=O)/C(C)=C\C=C/C(C)C(O)C(C)C(O)C(C)C(OC(C)=O)C1C (configuration not stated) | -4.5% | 6.3% | -2.2% | -5.4% | 6.75% | -16.4%
31 | Cc1cc2c(C)n(Cc3ccc(Cl)cc3Cl)nc2c(C#N)c1C | -11.2% | -7.05% | -9.6% | 20.2% | -2.45% | -3.9%
32 | O=C1CCCCCCCC(=O)Nc2ccc3nc4ccccc4c(c3c2)SCCCCCCCCCSc2c3ccccc3nc3ccc(cc23)N1 | 27.7% | -13.2% | -6.75% | -13.2% | -6.5% | 4.2%
33 | CC(=O)c1c(C)c(C)c(=O)n(C/C=C(\C)CCC=C(C)C)c1O | 98% (active) | 99% (active) | 98.7% (active) | 97.4% (active) | 98.3% (active) | 98.1% (active)
34 | Cc1cccc(C)[n+]1[O-] | 1.6% | 5.25% | -6.9% | -38.8% | 16.5% | 0.65%
35 | NC(=O)c1c[nH]c(=O)cc1O | -5.35% | -13.6% | 50.2% | 18.8% | 7.3% | 0%
36 | CC1CSC(C)(C)C(=O)N1 (configuration not stated) | 16.2% | 14.8% | 2.35% | -26.8% | 13.8% | 19.9%
37 | Cc1c2c(cc3c1CCC1(C)C3CCC1C(C)/C=C/C(C)C(C)C)CC(O)CC2 (configuration not stated) | 6.65% | 11.8% | 2.6% | -0.2% | -3% | 20.5%
38 | O=C(O)c1ccccc1C(=O)c1ccccn1 | -4% | -31.8% | -5.9% | 10.6% | -17.2% | -15.2%
39 | C=CCNC(=O)c1ccc[n+](CC(=O)Nc2ccccc2)c1 | 1% | -9.75% | -1.1% | 9.8% | 2.3% | -7.6%
40 | O=[N+]([O-])c1cc(Cl)ccc1Nc1ccccc1 | 51.3% | 32.5% | 57.1% | 4.65% | 24.8% | 53.5%
41 | CC(=O)OC1c2ccccc2Cc2ccccc21 | 21.5% | 26.3% | 4.1% | 16.6% | 19.1% | 13.1%
42 | CCN(CC)CCCNc1ncnc2onc(C)c12 | 15.3% | 15.2% | 2.2% | 6.15% | 1.45% | -9.3%
